# Results: PubChem BioAssay (Tox21)
# Inconclusive results are not listed. Values without a mark were called inactive. Calls of active or inactive are those of the source. The call rests on the fitted dose curve; in most records, active means well fitted cell-killing curve with a large enough effect in the repeat runs; inconclusive means weak or mixed curves, or effect the other way; inactive means flat fitted curve, though single readings scatter.
# Assay: qHTS assay to identify small molecule antagonists of the androgen receptor (AR) signaling pathway using the MDA cell line - cell viability counter screen (AID 743041; further: nearly all actives have a fitted effect of over 45% in size)
# Conditions: MDA-kb2 viability, CellTiter-Fluor, 16 h, cells co-treated with R1881 androgen agonist; series mostly up to 70.3 µM; viability change, negative = cytotoxic: at the top concentration
# Text: National Center for Advancing Translational Sciences [NCATS]
# NIH Chemical Genomics Center [NCGC]
# U.S. Environmental Protection Agency [EPA]
# National Institutes of Environmental Health Sciences [NIEHS]
# National Toxicology Program [NTP]
# U.S. Food and Drug Administration [FDA]
# Androgen receptor (AR), a nuclear hormone receptor, plays a critical role in AR-dependent prostate cancer and other androgen related diseases. Endocrine disrupting chemicals (EDCs) and their interactions with steroid hormone receptors like AR may cause disruption of normal endocrine function as well as interfere with metabolic homeostasis, reproduction, developmental and behavioral functions. To identify the compounds that inhibit AR signaling, MDA-kb2 AR-luc cell line (from ATCC, deposited by Wilson et al.) was used to screen the Tox21 10K compound library. MDA-kb2 AR-luc cell line is human breast carcinoma cell line that was stably transfected with a luciferase reporter gene under control of the MMTV promoter containing response elements for both androgen receptor (AR) and glucocorticoid receptor (GR). The cytotoxicity of the Tox21 compound library against the MDA-kb2 AR-luc cell line was tested in parallel by measuring the cell viability using CellTiter-Fluor assay (Promega, Madison, WI) in the same wells.
# Tox21 Assay Protocol Summary:
# MDA-kb2 AR-luc cells were dispensed at 3,000 cells/4 uL/well of culture medium into white wall/solid-bottom 1536-well plates using a Multidrop Combi (ThermoFisher Scientific, Waltham, MA) dispenser. After the assay plates were incubated at a 37C and 0% CO2 for 5 hr, 23 nL of compounds dissolved in DMSO, positive controls or DMSO only was transferred to the assay plate by a Pintool station (Kalypsys, San Diego, CA), followed by addition of 1 uL of agonist (R1881) in culture medium using a Bioraptr Flying Reagent Dispenser (FRD) workstation (Beckman Coulter, Indianapolis, IN, USA). The plates were incubated at a 37C and 0% CO2 for 16 h. After 15.5 h incubation, 1uL of CellTiter-Fluor reagent (Promega) was added using a Bioraptr FRD to each plate for measuring cytotoxicity. The fluorescence intensity was quantified on a ViewLux plate reader (PerkinElmer, Shelton, CT) following 30 min incubation at 37C and 0% CO2.
# On the % scale 0 is the no-effect control and ±100 the full control effect; potency means the concentration at half of the fitted maximal effect.
Structure (SMILES),"viability change, negative = cytotoxic",Potency
CCCCCCC(C)(C)C(=O)O,5.9%,–
NCCNCCO,-0.205% [at 95 µM],–
N#CCCN(CCO)CCO,-0.557%,–
Nc1ncnc2c1ncn2[C@H]1CC[C@@H](CO)O1,–,inactive
O=[N+]([O-])c1ccc(O/N=C/c2cc(Br)c(O)c(Br)c2)c([N+](=O)[O-])c1,-11%,–
CC[C@]1(O)C[C@H]2CN(CCc3c([nH]c4ccccc34)[C@@](C(=O)OC)(c3cc4c(cc3OC)N(C=O)[C@H]3[C@@](O)(C(=O)OC)[C@H](OC(C)=O)[C@]5(CC)C=CCN6CC[C@]43[C@@H]65)C2)C1,-8.55%,–
CC(=O)OCC[N+](C)(C)C,-2.28%,–
CC1(C)[C@H](C(=O)O)N2C(=O)C[C@H]2S1(=O)=O,0.234%,–
OCCOCC#CCOCCO,8.01%,–
O=C(Nc1cccc2c(=O)cc(-c3nn[nH]n3)oc12)c1ccc(OCCCCc2ccccc2)cc1,-0.752%,–
CC(=O)NC1(c2cccc(F)c2)CCN(CC[C@@]2(c3ccc(Cl)c(Cl)c3)CN(c3ccccc3)C(=O)CO2)CC1,-26%,–
COC(=O)CS,1.82%,–
Cc1cc(C)cc(N)c1,7.28% [at 95 µM],–
O=Cc1c2ccccc2c(Cl)c2ccccc12,2.72%,–
Clc1cc(Cl)nc(Cl)n1,8.34% [at 95 µM],–
CC1=C(CC=O)C(C)(C)CCC1,0.644%,–
Oc1cccc(Nc2ccccc2)c1,-5.35% [at 95 µM],–
CC1CC(C)C(=O)C1=O (stereo not given),-15.8%,–
O=[N+]([O-])c1cc(C2CCCCC2)c(O)c([N+](=O)[O-])c1,–,30.5 µM (active)
CC1CC(OC(=O)C(O)c2ccccc2)CC(C)(C)N1C (stereo not given),–,inactive

Structure (SMILES),"viability change, negative = cytotoxic",Potency
Cc1cc(O)ccc1O,1.07% [at 95 µM],–
CCC1(CO)COCOC1,6.59%,–
CC(C)(C)C(=O)C(=O)O,-1.48%,–
O=C1c2ccccc2C(=O)N1CCc1noc(-c2ccc(CN3CCCCCC3)s2)n1,-13.1%,–
CO/N=C(/C(=O)N[C@@H]1C(=O)N2C(C(=O)O)=C(COC(N)=O)CS[C@H]12)c1ccco1,–,inactive
c1ccc2sc(SN(C3CCCCC3)C3CCCCC3)nc2c1,4.06% [at 95 µM],–
FC(F)(F)c1ccccc1Cl,-0.398% [at 95 µM],–
O=C(O)CCc1nc(-c2ccccc2)c(-c2ccccc2)o1,2.33%,–
CCCCCC[C@@H](O)C/C=C\CCCCCCCC(=O)OCC(O)CO (stereo not given in full),-2.09%,–
C/C=C\C/C=C/CCCCCCCCOC(C)=O,-9.81%,–
CC(C)(c1ccccc1)c1ccccc1,-0.929%,–
Cc1cc(=O)c2c(O)c3c(O)cc(=O)c4c3c3c(cc(O)c1c23)C(C)(C)C=4O,-16.7%,–
CC(=O)c1ccc([N+](=O)[O-])cc1,1.06%,–
Cc1ccccc1S,1.46%,–
CCc1ccccc1,0.872% [at 95 µM],–
CC(=O)Oc1ccc([N+](=O)[O-])cc1CCl,–,54.5 µM (active)
CC(C)(O)c1ccc(CNC(=O)c2cccnc2Oc2ccc3nonc3c2)cc1,8.48%,–
CCOC(=O)c1ccc(I)cc1,2.3% [at 95 µM],–
Cc1ccc2c(Br)cc(Br)c(O)c2n1,-3.41%,–
C=C1C[C@@]23CC[C@H]4[C@@](C)(CCC[C@@]4(C)C(=O)O[C@@H]4O[C@H](CO)[C@@H](O)[C@H](O)[C@H]4O)[C@@H]2CC[C@]1(O[C@@H]1O[C@H](CO)[C@@H](O)[C@H](O[C@@H]2O[C@H](CO)[C@@H](O)[C@H](O)[C@H]2O)[C@H]1O[C@@H]1O[C@H](CO)[C@@H](O)[C@H](O)[C@H]1O)C3,3.3%,–
